# Bioassay records (PubChem)
# TDP1 cell CPT = growth inhibition of DT40 Tdp1-/-;hTDP1 cells with camptothecin (screen for TDP1 inhibitors); chicken DT40 Tdp1-/-;hTDP1 cells + 20 nM CPT, ATP luminescence, 48 h; Potency, µM (titrated, usually from 46.2 µM), without a hit: top-dose activity change, negative = growth inhibition, most hits filed as inhibitors; 420,000 tested, 12% active; further: nearly all actives have a fitted effect of over 55% in size
#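 Chicken DT40 Tdp1-/- cells stably complemented with human TDP1 were seeded at 400 cells/well in medium containing 20 nM camptothecin, exposed to pin-transferred compounds, and grown at 37 °C for at least 48 hr. Viability was read as ATP luminescence.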
# RORgamma inh = ROR gamma (mouse) transcription inhibition; Drosophila S2 Gal4-RORgamma UAS-luciferase reporter, 20 h; Potency, µM (top dose mostly 53.6 µM), inactives show at the highest dose activity change, negative = inhibition, actives largely listed as inhibitors; 310,000 tested, 5.4% active; AID 2551; further: nearly all actives have a fitted effect of over 60% in size
# Target sequence (P51450 whole entry, looked up, the tested form may be a part): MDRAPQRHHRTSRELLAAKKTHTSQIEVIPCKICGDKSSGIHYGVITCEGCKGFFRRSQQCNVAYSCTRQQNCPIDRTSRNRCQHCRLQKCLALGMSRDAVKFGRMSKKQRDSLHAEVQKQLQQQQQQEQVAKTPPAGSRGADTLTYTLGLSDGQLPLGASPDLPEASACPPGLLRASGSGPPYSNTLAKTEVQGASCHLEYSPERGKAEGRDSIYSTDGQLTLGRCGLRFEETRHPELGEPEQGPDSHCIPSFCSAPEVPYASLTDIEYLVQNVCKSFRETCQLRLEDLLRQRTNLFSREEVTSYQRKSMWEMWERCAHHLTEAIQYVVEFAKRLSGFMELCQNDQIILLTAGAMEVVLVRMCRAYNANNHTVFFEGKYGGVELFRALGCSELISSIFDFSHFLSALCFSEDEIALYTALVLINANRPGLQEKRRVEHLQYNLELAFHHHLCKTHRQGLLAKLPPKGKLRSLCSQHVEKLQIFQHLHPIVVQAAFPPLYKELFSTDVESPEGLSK
#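 A Gal4/UAS one-hybrid system in insect cells: metallothionein-promoter Gal4–ROR gamma fusion plus Photinus luciferase reporter. Copper sulfate 700 uM final, 20 hr ambient incubation, luminescent detection after 10 min with reagent.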
# DT40 TDP1 no CPT = qHTS for Inhibitors of human tyrosyl-DNA phosphodiesterase 1 (TDP1): qHTS in cells in absence of CPT; Potency, µM (highest dose often 46.2 µM), inactives show at the highest dose activity change, negative = growth inhibition, actives largely listed as inhibitors; 420,000 tested, 15% active; AID 686978, 2013; DT40 Tdp1-/- hTDP1 cells, no CPT, ATP luminescence, 48 h; further: nearly all actives have a fitted effect of over 55% in size
#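 Luminescent ATP content (CellTiter-Glo) served as the growth readout. Knockout chicken DT40 cells expressing human TDP1 were exposed to compounds without camptothecin for a minimum 48 hr at 37 °C.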
# TDP1 block = inhibitors of human tyrosyl-DNA phosphodiesterase TDP1 | Q9NUW8 | recombinant TDP1, AlphaScreen DNA substrate cleavage | Potency, µM (doses to about 130 µM), for the others: at the highest dose activity change, negative = inhibition, actives largely listed as inhibitors | 350,000 tested, 0.28% active | AID 485290; further: nearly all actives have a fitted effect of over 40% in size
#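 Recombinant human Tdp1 (E. coli-expressed, 1 nM final) preincubated with compounds 15 min at room temperature, then 5'-biotin/3'-phosphotyrosine-FITC DNA substrate (15 nM final) added for 5 min. AlphaScreen beads (10 ug/ml final) added 10 min; cleavage lowers signal.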
# VP16 counter = counter-screen for ROR gamma inhibitors: Gal4-VP16 reporter; Potency, µM (top dose mostly 53.6 µM), for inactives: top-dose activity, negative = inhibition, most hits filed as inhibitors; Drosophila S2 Gal4-VP16 UAS-luciferase, luminescence, 20 h; 310,000 tested, 3.5% active;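 further: Gal4-VP16 expression switched on by copper sulfate through the metallothionein promoter; nearly all actives have a fitted effect of over 50% in size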
# Numbers without * were called inactive; ? = inconclusive; . = no result shown; [ ] = another dose, or the depositor's remark. Rows were chosen to be rich in hits. Some 19% of all compounds tested hit in one or more screens of this group. The call rests on the fitted dose curve; in most records, active means well fitted curve in the direction sought with a large enough effect; inconclusive means small, poorly fitted or top-dose-only effect, or another doubt; inactive means no such curve, though single readings can be large; an effect the other way counts as inactive or inconclusive. On the % scale 0 is the no-effect control and ±100 the full control effect; potency means the concentration at half of the fitted maximal effect.
SMILES,TDP1 cell CPT,RORgamma inh,DT40 TDP1 no CPT,TDP1 block,VP16 counter
Cc1cc(C)n(CC(=O)N2CCCC(N3CCN(Cc4ccc5c(c4)OCO5)CC3)C2)n1 (configuration not stated),-0.9%,1.8%,-24.5%,0.4%,1.7%
CCO[C@H]1OC(C(=O)Nc2ccccc2)=C[C@@H](c2ccc(C(F)(F)F)cc2)[C@@H]1CCCO,14.6µM*,-106.9%,14.6µM*,5.1%,?
COc1ccc(/C=N/NC(=O)Cc2cc(OC)c(OC)cc2[N+](=O)[O-])cc1,-6.6%,-4.1%,-9.2%,5.4%,-11.0%
CC1(C)CC(=O)c2c(nc(SCC(=O)Nc3nsc(-c4ccccc4)n3)c(C#N)c2-c2ccccc2)C1,5.17µM*,7.1%,4.61µM*,-5.4%,-3.1%
O=C1NCCN(Cc2ccc(Cl)c(F)c2)C1CC(=O)N1CCc2ccccc2C1 (configuration not stated),32.9%,11.1%,?,4.9%,-10.9%
COCCC(=O)N1CCC(Oc2ccc(C(=O)N(C)C3CCCCC3)cc2)CC1,-19.4%,40.6%,?,.,15.4%
O=C(CC(Nc1cccc(Cl)c1Cl)C(=O)O)c1ccccc1 (configuration not stated),-22.0%,11.2µM*,12.4%,.,25.9%[10 µM]
OC(Cc1cccnc1)(Cc1cccnc1)c1cc2ccccc2[nH]1,6.5%,?,-20.4%,0.0%,12.3%
CC(=O)Nc1ccc(/C=C(\C#N)C(=O)NC2CCCCC2C)cc1 (configuration not stated),-0.6%,7.2%,?,1.3%,0.2%
COc1cccc(N2CCN(C(=O)c3ccc4c(=O)n(CCc5ccccc5)c(=O)[nH]c4c3)CC2)c1,14.6µM*,.,7.31µM*,0.0%,.
COc1ccc(NC(=O)C(=O)Nc2cccc3cccnc23)c(OC)c1,-25.2%,1.41µM*,-26.2%,.,2.51µM*
Oc1oc(-c2ccc(Br)cc2)nc1/C=N/c1ccccn1,-0.4%,4.7%,-1.2%,1.2%,-5.8%
O=C(CN(CC1CCCO1)C(=O)CCC(=O)Nc1nccs1)NCc1ccc2c(c1)OCO2 (configuration not stated),4.6%,-1.0%,-3.5%,4.7%,-2.1%
CCN(CC)c1ccc(/C=C(\C#N)C(=O)NCc2ccccc2)cc1,-2.7%,?,?,.,-28.4%
O=C(O)CCc1ccc2ccccc2c1,4.5%,.,-26.9%,.,.
Cc1ccccc1C(=O)Nc1ccc(O)cc1C(=O)O,-9.1%,2.1%,1.6%,-5.5%,-1.6%
O=C(O)c1ccccc1Nc1ccc([N+](=O)[O-])cc1,-19.8%,42.3%[10 µM],2.91µM*,2.3%,10.2%
COc1ccc(CC(=O)N2CCC3(CC2)NCCc2[nH]cnc23)cc1,1.5%,-10.2%,-1.3%,2.3%,-5.6%
N#Cc1ccc(COC(=O)CSc2nnc(C3CCCCC3)n2N)cc1,-29.0%,-26.9%,-16.5%,-6.2%,-8.2%
O=c1c(-c2cc(-c3ccccc3)nc3c2COc2ccccc2-3)coc2ccc(Cl)cc12,-3.6%,.,-0.5%,5.8%,.
COc1cc(NC(=O)Cn2nc(C(F)(F)F)c(Br)c2C)cc([N+](=O)[O-])c1,14.6µM*,?,20.6µM*,4.7%,17.8µM*
CC1(C(=O)NS(=O)(=O)c2ccccc2)CCN1C(=O)c1ccccc1CCc1ccccc1 (configuration not stated),11.0%,.,-1.4%,.,.
CCOC(=O)Nc1ccc2c(c1)nc(CN1CCN(C(C)=O)CC1)n2C,5.0%,13.9%,-1.5%,4.7%,2.6%
Cn1c(SCc2cccc(Br)c2)nc2c1c(=O)[nH]c(=O)n2C,?,2.2%[1.91 µM],-29.1%,.,4.2%
Cc1ccc2onc(CC(=O)N(C)c3ccccc3)c2c1,?,.,?,7.8%,.
SMILES,TDP1 cell CPT,RORgamma inh,DT40 TDP1 no CPT,TDP1 block,VP16 counter
CCc1c(C)sc2nc(C(C)C)nc(SCC(=O)N3CCc4ccccc4C3)c12,?,?,20.6µM*,5.6%,3.2%
Cc1cccc(NC(=O)C2CCN(S(=O)(=O)c3c(C)noc3/C=C/c3ccco3)CC2)c1C,-16.1%,.,-8.9%,0.0%,.
COc1ccc(NC(=O)C(=O)N/N=C(\C)CC(=O)Nc2cc(C)ccn2)c(OC)c1,12.7%,0.8%,0.2%,.,-5.7%
CC(=O)Nc1ccc(S(=O)(=O)N(C)CC(=O)N/N=C/c2cccc(O)c2)cc1,7.2%,8.0%,-14.9%,2.6%,-7.1%
Cc1ccc(NC(=O)CN2CCC(NC(=O)Cc3ccccc3)CC2)c(C)c1,-27.4%,0.9%,0.4%,5.3%,-8.0%
COc1ccc2cc(CN(CC3CCCO3)C(=O)Nc3ccccc3)c(=O)[nH]c2c1 (configuration not stated),?,1.3%,-13.2%,-3.0%,-0.2%
COc1cc(OC)cc(-c2n[nH]c(=S)n2-c2ccc3c(c2)OCO3)c1,22.3%,5.62µM*,6.8%,5.6%,?
CCOc1ccc(CCNC(=O)c2cnc3c(-c4ccc(F)cc4)c(C)nn3c2C)cc1OCC,16.4µM*,.,18.4µM*,1.9%,.
CN1CCN(CC(O)COc2ccc(C(=O)O)cc2)CC1 (configuration not stated),-7.7%,4.2%,1.1%,.,3.8%
CC1CCCN(c2nc(-c3ccccc3O)nc3ccccc23)C1 (configuration not stated),-29.7%,.,?,.,.
O=C(NCc1cccnc1)c1cccs1,-1.3%,-6.2%,-0.3%,-2.5%,2.1%
CCCCN1CC(=O)N2[C@H]3c4cc(OC)ccc4OC[C@@H]3[C@H](C(=O)OCC)[C@]2(C)C1=O,7.1%,.,-16.2%,0.8%,.
Cc1cc(C)c(S(=O)(=O)NCc2ccc3c(c2)CCN3C(=O)c2ccccc2)c(C)c1,14.6µM*,.,10.3µM*,8.1%,.
Cn1c(=O)c2c(n3cnnc13)-c1ccccc1CC21CCCC1,?,?,14.6µM*,2.5%,-2.1%
COc1cccc(CNC(=O)C2CCCN(c3nnc(-n4c(C)ccc4C)s3)C2)c1 (configuration not stated),?,.,?,7.6%,.
O=C(CSc1nc(-c2cccs2)cc(C(F)(F)F)n1)Nc1ccccc1Cl,?,.,18.4µM*,5.3%,.
CSc1ccc(CCNc2ncnc3onc(-c4ccc(Cl)cc4)c23)cc1,16.4µM*,.,10.3µM*,-1.1%,.
CC(=O)N(CCOc1ccccc1)CCOc1ccccc1,-25.8%,.,?,.,.
CC(=O)Oc1ccc(/C=C2/Oc3ccccc3C2=O)cc1,-1.4%,2.2%,-21.9%,2.6%,-12.6%
CCCn1cnc2cc(NCc3ccc(OC)cc3OC)ccc21,16.4µM*,.,23.1µM*,7.3%,.
O=C(c1ccc2ccccc2c1)C1CCCN(C(=O)c2cccnc2)C1 (configuration not stated),16.4µM*,4.6%,14.6µM*,4.5%,5.4%
COc1ccc(C2NC(c3ccc(OC)cc3)C([N+](=O)[O-])C(C)(C)C2[N+](=O)[O-])cc1 (configuration not stated),-3.5%,14.9%,-22.7%,-6.2%,0.4%
CCOC(=O)c1ccc(NC(=O)N2CCN(S(C)(=O)=O)CC2)cc1,-0.7%,19.1%[0.365 µM],0.6%,1.1%,.
Cc1ccc(C)n1-c1nnc(N2CCCC(C(=O)NCc3cccc(Br)c3)C2)s1 (configuration not stated),?,.,?,7.6%,.
